Calls of active or inactive are those of the source. Where a call stands in place of a potency, no number is given. The call rests on the fitted dose curve; in most records, active means well fitted inhibition curve with a large enough effect; inconclusive means small, poorly fitted or top-dose-only effect; inactive means flat fitted curve, though single readings scatter.
These compounds were tested against Flap endonuclease 1 (Homo sapiens) (UniProt P39748) (assay: qHTS Validation Assay for the Inhibitors of Human Flap endonuclease 1 (FEN1) (AID 488816)). Conditions: FEN1 nuclease activity, fluorogenic DNA substrate; series mostly up to 57.1 µM.
Sequence of Flap endonuclease 1 (Homo sapiens) (P39748 whole entry, looked up, the tested form may be a part): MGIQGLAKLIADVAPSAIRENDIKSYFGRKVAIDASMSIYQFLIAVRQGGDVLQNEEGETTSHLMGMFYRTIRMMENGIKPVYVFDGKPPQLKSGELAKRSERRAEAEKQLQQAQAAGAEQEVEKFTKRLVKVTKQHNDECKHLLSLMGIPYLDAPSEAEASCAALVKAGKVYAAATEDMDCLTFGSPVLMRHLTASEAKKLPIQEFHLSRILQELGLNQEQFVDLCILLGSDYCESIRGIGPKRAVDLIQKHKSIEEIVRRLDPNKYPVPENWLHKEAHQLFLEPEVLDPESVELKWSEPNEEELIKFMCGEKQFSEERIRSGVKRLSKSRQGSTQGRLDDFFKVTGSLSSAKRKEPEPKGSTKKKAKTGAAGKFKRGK
Excerpt: The major human flap endonuclease FEN1 is an efficient structure-specific enzyme that recognizes and cleaves a 5'-unannealed DNA flap. It belongs to the RAD2 family nucleases, which are involved in DNA metabolism and are highly conserved in prokaryotes and eukaryotes. FEN1 is a key enzyme in DNA replication, repair and maintenance of genomic stability. 5'-flap removal by FEN1 is critical for Okazaki fragment processing during lagging strand DNA synthesis, long-patch base excision repair (LP BER), and regulating or facilitating recombination events. […] Deletion of the yeast FEN1 gene, i.e. rad27, results in an increased frequency of short DNA (3-32 bp) repeats, micro- and mini-satellite formation, trinucleotide repeat expansion, spontaneous recombination events, and a severe growth defect in association with cell cycle arrest in late S/G2 phase. […] Cells from fen1-/- blastocysts show increased apoptotic cell death after ionizing radiation treatment, and chicken cells lacking the fen1 gene are hypersensitive to DNA alkylating agents, e.g. methylmethane sulfonate (MMS) and N-methyl-N'-nitro-N-nitrosoguanidine (MNNG), as well as hydrogen peroxide.
FEN1 is found to be increased in many human cancers, including lung, brain cancer, gastric cancer, prostate cancer, pancreatic cancer and breast cancer. […] In particular, elevation of FEN1 in hormone refractory human prostate cancer cells correlates with resistant to various anticancer agents including ionizing radiation, doxorubicin, paclitaxel and vinblastine.
Three uL of reagents (buffer in column 3 and 4 as negative control and 10 nM FEN1 in columns 1, 2, and 5-48) were dispensed into 1,536-well black solid-bottomed plate. Compounds (23 nL) were transferred via Kalypsys pin tool equipped with 1536-pin array (10 nL slotted pins, V&P Scientific, San Diego, CA). The plates were then incubated for 15 min at room temperature, and 1 uL substrate (50 nM final concentration) were added to start the reaction read twice at 0 min read and 15 min on ViewLux reader. Throughout the screen, reagent bottle and all liquid lines were chilled and made light-tight to minimize reagent degradation. All screening operations were performed on a fully integrated robotic system (Kalypsys, San Diego, CA) containing one RX-130 and two RX-90 anthropomorphic robotic arms (Staubli, Duncan, SC). Library plates were screened starting from the lowest and proceeding to the highest concentration, and a "double-dipping" step of the highest concentration was required to access higher concentrations of compounds. Vehicle-only plates, with DMSO being pin-transferred to the entire column 5-48 compound area, were inserted uniformly at the beginning and the end of each library in order to monitor for and record any shifts in the background, which can be affected by reagent dispensers or loss in enzyme activity overtime. Screening data was corrected, normalized, and concentration-effect relationships were derived by using publicly-available curve fitting algorithms developed in-house (http://ncgc.nih.gov/pub/openhts). A four parameter Hill equation was fitted to the concentration-response data by minimizing the residual error between the modeled and observed responses.
In the case of `NC1CONC1=O` (stereo not given), the Potency is reported as “inactive”. For `COc1cc(/C=C(\C#N)C(=O)Nc2nnc(C(F)(F)F)s2)ccc1OCc1ccc(C(F)(F)F)cc1C(F)(F)F`, the Potency was “inactive”. `CC(C)Cn1c(=O)n(C)c(=O)c2[nH]cnc21` was tested, and the Potency was “inactive”. In the case of `Cc1ccccc1/C=C/C1=NCCN1`, the Potency is reported as “inactive”. With `N[C@H](C(=O)O)c1cc(O)cc(O)c1` the Potency was “inactive”. With `O=C(O)c1ccccc1Nc1ccccc1` the Potency was “inactive”. In the case of `CC1C(=O)N(C)C(=O)c2nc[nH]c21` (stereo not given), the Potency is reported as “inactive”. In the case of `c1ccc2c(c1)CCC[C@H]2Nc1nc2ccccc2[nH]1`, the Potency is reported as “inactive”. `O=C1OC(=O)C2C3CCC(O3)C12` (stereo not given) was tested, and the Potency was “inactive”. `CN(C)CCCc1cc(C(=O)Nc2ccc(-c3ccncc3)cc2)ccc1O` was tested, and the Potency was “inactive”. With `NC(N)=[N+]1CCc2ccccc2C1` the Potency was “inactive”. With `O=C(O)CCC(=O)N1CCCC1C(=O)O` (stereo not given) the Potency was “inactive”. With `N#CC(C#N)=C(N)/C(C#N)=C/c1ccc(O)cc1` the Potency was “inactive”. `NCCS(=O)O` was tested, and the Potency was “inactive”. In the case of `NCCCNCCCCNCCCN`, the Potency is reported as “inactive”. With `CC[C@H](NC(=O)c1c(C)c(-c2ccccc2)nc2ccccc12)c1ccccc1` the Potency was “inactive”. `O=c1[nH]ccc2c(O)cccc12` was tested, and the Potency was “inactive”. For `CC(C)(C)c1cc(/C=C(\C#N)C(N)=S)cc(C(C)(C)C)c1O`, the Potency was “inactive”. `C[C@@]1(C2CCCC2)Cc2cc(OCC(=O)O)c(Cl)c(Cl)c2C1=O` was tested, and the Potency was “inactive”. In the case of `CC(=O)SC1CC2=CC(=O)CC[C@]2(C)C2CC[C@@]3(C)C(CC[C@@]34CCC(=O)O4)C12` (stereo not given in full), the Potency is reported as “inactive”. With `NC(=O)c1cc[n+](CC2=C(C(=O)O)N3C(=O)[C@@H](NC(=O)[C@@H](c4ccccc4)S(=O)(=O)[O-])[C@H]3SC2)cc1` the Potency was “inactive”. With `O=c1cc(-c2ccccc2)[nH]c2nc(Cl)ccc12` the Potency was “inactive”. For `N=S(=O)(O)Cc1noc2ccccc12`, the Potency was “inactive”. `CCCCCCCCCCC/C=C\C(C)(C)/C=C\CCCC(=O)O` was tested, and the Potency was “inactive”. For `C[N+](C)(C)CC=O`, the Potency was “inactive”. `CCCc1c(-c2ccc(O)cc2)nn(-c2ccc(O)cc2)c1-c1ccc(O)cc1` was tested, and the Potency was “inactive”. `C[C@H](NC(=O)/C(C#N)=C/c1ccc(O)c(O)c1)c1ccccc1` was tested, and the Potency was “inactive”. In the case of `COc1cc(C(O)C(=O)O)ccc1O` (stereo not given), the Potency is reported as “inactive”. For `C/C(=C\c1ccc(C(=O)O)cc1)c1ccc2c(c1)C(C)(C)CCC2(C)C`, the Potency was “inactive”. `O=C(O)C1=CCNCC1` was tested, and the Potency was “inactive”. For `CCSC(=N)N`, the Potency was “inactive”. For `COc1ccc(-c2ccc(N)[n+](CCCC(=O)O)n2)cc1`, the Potency was “inactive”. For `CCN(CC)CCOC(=O)c1cc(Cl)c(N)cc1OC`, the Potency was “inactive”. With `CC(N)(Cc1ccc(O)c(O)c1)C(=O)O` (stereo not given) the Potency was 2.38 µM (active). For `O=C(O)/C=C/c1ccc(O)c(O)c1`, the Potency was “inactive”. For `C=CCNc1ncnc2ccc(Br)cc12`, the Potency was “inactive”. In the case of `O=C(O)c1cccnc1C(=O)O`, the Potency is reported as “inactive”. In the case of `CC(=O)NCCc1c[nH]c2ccc(O)cc12`, the Potency is reported as “inactive”. With `Cc1cc(Cn2cnc3c2C[C@@H](C(=O)O)N(C(=O)C(c2ccccc2)c2ccccc2)C3)ccc1N` the Potency was “inactive”. `CCCCCCCCCC[Si](C)(C)CCC(=O)NC(Cc1ccc(C)cc1)c1ccccc1` (stereo not given) was tested, and the Potency was “inactive”.

— PubChem BioAssay (NCATS)
Potency means the concentration at half of the fitted maximal effect.
